Results reported in PubChem BioAssay (EPA / NIEHS).
Activity calls are given as the source filed them. How the source made its calls: active means hit-call score of the fitted dose curve at least 0.9, where 1 is the maximum; inactive means score below 0.9.

Columns and labels:
Settings in all cases: mRNA level, 48 h; actives raise or lower the signal
[1] = read-out: growth arrest and DNA damage 45 (GADD45B), GADD45B (gene 4616); assay: LTEA_HepaRG_GADD45B: Life Technologies and Expression Analysis (LTEA) Assay for growth arrest and DNA damage 45 (GADD45B) using HepaRG (AID 2283461)
Method in brief: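 Differentiated human HepaRG cells in serum-free induction medium exposed 48 h in duplicate to eight concentrations, top 100 uM, half-log steps, 0.5% DMSO. GADD45B mRNA by TaqMan qRT-PCR, normalized to ACTB, GAPDH, POLR2A; bidirectional fit versus DMSO.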

[2] = read-out: ABC Transporter (ABCC3), ABCC3 (gene 8714); assay: LTEA_HepaRG_ABCC3: Life Technologies and Expression Analysis (LTEA) Assay for ABC Transporter (ABCC3) using HepaRG (AID 2283462)
Method in brief: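 Differentiated human HepaRG cells exposed 48 h in serum-free induction medium, 0.5% DMSO vehicle, 8-point half-log series to 100 uM in duplicate. ABCC3 mRNA by qRT-PCR, normalised to ACTB, GAPDH, POLR2A; bidirectional fit vs DMSO.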

[3] = read-out: ABC Transporter (ABCB11), ABCB11 (gene 8647); assay: LTEA_HepaRG_ABCB11: Life Technologies and Expression Analysis (LTEA) Assay for ABC Transporter (ABCB11) using HepaRG (AID 2283463)
Method in brief: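 Using HepaRG cultures held in 0.5% DMSO, chemicals were tested at half-log dilutions from 100 uM for 48 h. Induction or suppression of ABCB11 mRNA, normalized to ACTB, GAPDH and POLR2A, was fitted bidirectionally against vehicle.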

[4] = read-out: ABC Transporter (ABCC2), ABCC2 (gene 1244); assay: LTEA_HepaRG_ABCC2: Life Technologies and Expression Analysis (LTEA) Assay for ABC Transporter (ABCC2) using HepaRG (AID 2283464)
Method in brief: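 Differentiated HepaRG cells in serum-free induction medium exposed 48 h to eight half-log concentrations up to 100 uM, 0.5% DMSO, in duplicate. ABCC2 mRNA measured by qRT-PCR (TaqMan, Fluidigm), normalized to ACTB, GAPDH and POLR2A. Fitted in both directions against DMSO.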

[5] = read-out: Broad substrate specificity ATP-binding cassette transporter ABCG2 (Homo sapiens) (UniProt Q9UNQ0); assay: LTEA_HepaRG_ABCG2: Life Technologies and Expression Analysis (LTEA) Assay for ABC Transporter (ABCG2) using HepaRG (AID 2283465)
Method in brief: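 Gene expression of ABCG2 in HepaRG liver cells is quantified by qRT-PCR following 48 h exposure across an eight-point series topping at 100 uM. Values come from bidirectional fitting relative to DMSO vehicle.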

[6] = read-out: ATP-citrate lyase (ACLY), ACLY (gene 47); assay: LTEA_HepaRG_ACLY: Life Technologies and Expression Analysis (LTEA) Assay for ATP-citrate lyase (ACLY) using HepaRG (AID 2283466)
Method in brief: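 ACLY expression changes in human HepaRG liver cells are quantified by qRT-PCR after 48 h exposure to test chemicals (maximum 100 uM, half-log steps). Values are fitted in both directions relative to 0.5% DMSO vehicle.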

[7] = read-out: Peroxisomal acyl-coenzyme A oxidase 1 (ACOX1) gene, ACOX1 (gene 51); assay: LTEA_HepaRG_ACOX1: Life Technologies and Expression Analysis (LTEA) Assay for Peroxisomal acyl-coenzyme A oxidase 1 (ACOX1) gene using HepaRG (AID 2283467)
Method in brief: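 Human HepaRG hepatic cultures, 48 h treatment with test chemicals up to 100 uM. ACOX1 expression read by qRT-PCR relative to 0.5% DMSO vehicle.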

[8] = read-out: Alkaline Phosphatase, Placental (ALPP) gene, ALPP (gene 250); assay: LTEA_HepaRG_ALPP: Life Technologies and Expression Analysis (LTEA) Assay for Alkaline Phosphatase, Placental (ALPP) gene using HepaRG (AID 2283468)
Method in brief: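 HepaRG cells plated 48 h, then exposed in duplicate for 48 h in serum-free induction medium to 8-point half-log series from 100 uM in 0.5% DMSO. ALPP mRNA by TaqMan qRT-PCR, normalized to ACTB/GAPDH/POLR2A; bidirectional fit versus DMSO.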

[9] = read-out: Bcl-2 (BAD) gene, BAD (gene 572); assay: LTEA_HepaRG_BAD: Life Technologies and Expression Analysis (LTEA) Assay for Bcl-2 (BAD) gene using HepaRG (AID 2283469)
Method in brief: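 Activity values reflect up- or down-regulation of BAD mRNA in human HepaRG hepatic cells treated 48 h in serum-free medium, with eight-point half-log dosing capped at 100 uM and 0.5% DMSO vehicle.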

[10] = read-out: Bcl-2 (BAX) gene, BAX (gene 581); assay: LTEA_HepaRG_BAX: Life Technologies and Expression Analysis (LTEA) Assay for Bcl-2 (BAX) gene using HepaRG (AID 2283470)
Method in brief: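 qRT-PCR read-out of BAX mRNA, normalized to three housekeeping genes, after 48 h chemical exposure of human HepaRG cells in serum-free induction medium; eight-point half-log series, top 100 uM, 0.5% DMSO vehicle; bidirectional fit versus DMSO.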

[11] = read-out: adenosine kinase (ADK) gene, ADK (gene 132); assay: LTEA_HepaRG_ADK: Life Technologies and Expression Analysis (LTEA) Assay for adenosine kinase (ADK) gene using HepaRG (AID 2283471)
Method in brief: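 HepaRG (human liver), 48 h chemical exposure, 8-pt half-log series, top 100 uM, 0.5% DMSO vehicle. Readout: ADK mRNA by qRT-PCR vs housekeeping genes; bidirectional curve fit relative to DMSO baseline.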

[12] = read-out: Alpha-fetoprotein (AFP) gene, AFP (gene 174); assay: LTEA_HepaRG_AFP: Life Technologies and Expression Analysis (LTEA) Assay for Alpha-fetoprotein (AFP) gene using HepaRG (AID 2283472)
Method in brief: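 qRT-PCR (Fluidigm TaqMan) readout of AFP transcript, normalized to three housekeeping genes, fitted bidirectionally against 0.5% DMSO baseline. HepaRG cells received chemicals for 48 h in serum-free induction medium, top concentration 100 uM, half-log steps.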

BCL2L11 (gene 10018) = assay: LTEA_HepaRG_BCL2L11: Life Technologies and Expression Analysis (LTEA) Assay for Bcl-2 (BCL2L11) gene using HepaRG (AID 2283473)
Method in brief: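 Differentiated human HepaRG cells were exposed 48 h in serum-free induction medium to eight half-log concentrations up to 100 uM in 0.5% DMSO, in duplicate. BCL2L11 mRNA was quantified by TaqMan qRT-PCR, normalized to ACTB, GAPDH and POLR2A; induction or repression fitted versus DMSO.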

[13] = read-out: Apolipoprotein A-V (APOA5) gene, APOA5 (gene 116519); assay: LTEA_HepaRG_APOA5: Life Technologies and Expression Analysis (LTEA) Assay for Apolipoprotein A-V (APOA5) gene using HepaRG (AID 2283474)
Method in brief: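 Differentiated HepaRG cells in serum-free induction medium, exposed 48 h in duplicate to eight half-log concentrations topping at 100 uM (0.5% DMSO). APOA5 mRNA by Fluidigm TaqMan qRT-PCR, normalized to ACTB, GAPDH and POLR2A; bidirectional fit versus DMSO.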

[14] = read-out: Apoptosis regulator Bcl-2 (Homo sapiens) (UniProt P10415); assay: LTEA_HepaRG_BCL2: Life Technologies and Expression Analysis (LTEA) Assay for Bcl-2 gene using HepaRG (AID 2283475)
Method in brief: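 qRT-PCR read-out (Fluidigm TaqMan) of BCL2 transcript, normalised to three housekeeping genes, after 48 h chemical exposure of HepaRG cells; 8-point half-log series, top 100 uM, 0.5% DMSO vehicle. Gain or loss of signal fitted relative to DMSO baseline.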

[15] = read-out: Bcl-2 (BID) gene, BID (gene 637); assay: LTEA_HepaRG_BID: Life Technologies and Expression Analysis (LTEA) Assay for Bcl-2 (BID) gene using HepaRG (AID 2283476)
Method in brief: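 HepaRG, 48 h exposure, 8-pt half-log series, top 100 uM, 0.5% DMSO vehicle, duplicates. Readout: BID mRNA by TaqMan qRT-PCR; housekeeping-normalized; bidirectional curve fit vs DMSO baseline.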

Caspase-3 (Homo sapiens) = Caspase-3 (Homo sapiens) (UniProt P42574); assay: LTEA_HepaRG_CASP3: Life Technologies and Expression Analysis (LTEA) Assay for cysteine-aspartic acid protease (CASP3) using HepaRG (AID 2283477)
Chain of Caspase-3 (Homo sapiens) (P42574 whole entry, looked up): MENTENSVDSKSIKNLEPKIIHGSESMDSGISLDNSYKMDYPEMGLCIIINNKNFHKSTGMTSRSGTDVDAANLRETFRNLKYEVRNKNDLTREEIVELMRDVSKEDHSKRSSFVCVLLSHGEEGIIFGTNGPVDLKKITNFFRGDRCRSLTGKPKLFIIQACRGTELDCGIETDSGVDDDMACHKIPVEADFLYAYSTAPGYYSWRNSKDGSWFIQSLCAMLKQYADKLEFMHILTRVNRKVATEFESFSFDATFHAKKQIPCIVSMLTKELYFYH
Method in brief: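 Differentiated HepaRG cells, plated 48 h, were treated in duplicate in serum-free induction medium for 48 h with eight half-log concentrations up to 100 uM in 0.5% DMSO. CASP3 mRNA measured by qRT-PCR, normalized to ACTB, GAPDH, POLR2A.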

[16] = read-out: Cytochrome P450 (CYP24A1), CYP24A1 (gene 1591); assay: LTEA_HepaRG_CYP24A1: Life Technologies and Expression Analysis (LTEA) Assay for Cytochrome P450 (CYP24A1) using HepaRG (AID 2283478)
Method in brief: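 HepaRG cells plated 48 h, then exposed in duplicate in serum-free induction medium for 48 h to 8-point half-log series from 100 uM in 0.5% DMSO. CYP24A1 mRNA by Fluidigm qRT-PCR, normalized to ACTB, GAPDH, POLR2A; bidirectional fit versus DMSO.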

[17] = read-out: Cytochrome P450 (CYP1A2), CYP1A2 (gene 1544); assay: LTEA_HepaRG_CYP1A2: Life Technologies and Expression Analysis (LTEA) Assay for Cytochrome P450 (CYP1A2) using HepaRG (AID 2283479)
Method in brief: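 Differentiated human HepaRG cells in serum-free induction medium exposed 48 hours in duplicate to 8 half-log concentrations from 100 uM, 0.5% DMSO. CYP1A2 mRNA quantified by qRT-PCR, normalized to ACTB, GAPDH and POLR2A; bidirectional fitting versus DMSO.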

[18] = read-out: cysteine-aspartic acid protease (CASP8), CASP8 (gene 841); assay: LTEA_HepaRG_CASP8: Life Technologies and Expression Analysis (LTEA) Assay for cysteine-aspartic acid protease (CASP8) using HepaRG (AID 2283480)
Method in brief: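 Concentration-response in duplicate up to 100 uM (half-log steps, 0.5% DMSO) on differentiated HepaRG cultures for 48 h. Expression change of CASP8 mRNA is determined by TaqMan qRT-PCR with housekeeping-gene normalization.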

Measured: outcome

Chain of Apoptosis regulator Bcl-2 (Homo sapiens) (P10415 whole entry, looked up): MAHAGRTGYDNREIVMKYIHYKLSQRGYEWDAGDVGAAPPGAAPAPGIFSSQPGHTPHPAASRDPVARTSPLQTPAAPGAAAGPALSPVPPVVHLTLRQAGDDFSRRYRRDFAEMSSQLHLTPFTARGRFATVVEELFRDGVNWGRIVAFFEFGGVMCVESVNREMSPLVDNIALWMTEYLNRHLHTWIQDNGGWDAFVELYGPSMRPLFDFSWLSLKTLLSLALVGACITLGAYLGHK
Chain of Broad substrate specificity ATP-binding cassette transporter ABCG2 (Homo sapiens) (Q9UNQ0 whole entry, looked up): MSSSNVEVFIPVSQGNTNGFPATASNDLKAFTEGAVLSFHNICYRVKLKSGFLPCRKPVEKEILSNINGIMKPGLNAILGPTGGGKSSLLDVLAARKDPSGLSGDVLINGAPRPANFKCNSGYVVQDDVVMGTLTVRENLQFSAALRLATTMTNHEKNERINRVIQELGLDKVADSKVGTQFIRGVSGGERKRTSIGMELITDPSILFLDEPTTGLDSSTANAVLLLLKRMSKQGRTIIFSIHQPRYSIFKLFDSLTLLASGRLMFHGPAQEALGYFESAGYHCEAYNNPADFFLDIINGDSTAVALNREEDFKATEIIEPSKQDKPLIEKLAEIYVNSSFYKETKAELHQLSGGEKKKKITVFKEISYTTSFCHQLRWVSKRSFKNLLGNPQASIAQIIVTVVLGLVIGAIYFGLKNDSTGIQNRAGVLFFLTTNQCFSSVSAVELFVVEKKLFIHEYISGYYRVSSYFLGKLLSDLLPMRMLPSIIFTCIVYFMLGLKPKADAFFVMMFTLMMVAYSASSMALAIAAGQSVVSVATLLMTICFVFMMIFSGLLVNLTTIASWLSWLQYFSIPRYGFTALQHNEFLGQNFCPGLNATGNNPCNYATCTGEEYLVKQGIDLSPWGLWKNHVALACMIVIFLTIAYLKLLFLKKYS

O=C(CCl)c1ccccc1
inactive: [1] | [2] | [3] | [4] | [5] | [6] | [7] | [8] | [9] | [10] | [11] | [12] | BCL2L11 (gene 10018) | [13] | [14] | [15] | Caspase-3 (Homo sapiens) | [16] | [17] | [18]
